# Source: PubChem (National Center for Advancing Translational Sciences (NCATS))
# An excerpt weighted towards active compounds, which were near 19% of everything screened.
# IL1B secr inh – blocks inflammasome-driven IL-1 beta release. THP-1 LPS/ATP IL-1B secretion, AlphaLISA, 16 h; stronger effect = lower value. activity change, % at 57.5 µM. hit rate 4.7% among 360,000; in the data active = activity change below about -50%; inconclusive = mostly about -30% to -49%; note: % is set by controls: 0 for no effect and ±100 for the full control effect
#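 Secreted IL-1B measured by AlphaLISA bead assay after 16 h compound exposure of THP-1 cells; compounds (final up to 57.5 uM) added 1 h before LPS (250 ng/mL) and ATP (1.25 mM) stimulation; lower signal means less secretion.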
# TDP1 cell noCPT – qHTS for Inhibitors of human tyrosyl-DNA phosphodiesterase 1 (TDP1): qHTS in cells in absence of CPT | hit rate 15% among 420,000 | Potency, µM (top dose mostly 46.2 µM), inactives show top-dose activity change, negative = growth inhibition, actives largely listed as inhibitors | DT40 Tdp1-/- hTDP1 cells, no CPT, ATP luminescence, 48 h | AID 686978, 2013; note: potency is the fitted concentration of half-maximal effect; % is set by controls: 0 for no effect and ±100 for the full control effect; nearly all actives have a fitted effect of over 55% in size
#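 Luminescent ATP content (CellTiter-Glo) served as the growth readout. Knockout chicken DT40 cells expressing human TDP1 were exposed to compounds without camptothecin for a minimum 48 hr at 37 °C.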
# TDP1 block – inhibitors of human tyrosyl-DNA phosphodiesterase TDP1 | Potency, µM (top dose mostly 130 µM), for the others: at the top dose activity change, negative = inhibition, most hits filed as inhibitors | recombinant TDP1, AlphaScreen DNA substrate cleavage | hit rate 0.28% among 350,000; note: potency is the fitted concentration of half-maximal effect; % is set by controls: 0 for no effect and ±100 for the full control effect; nearly all actives have a fitted effect of over 40% in size
# Target sequence (Q9NUW8 whole entry, looked up): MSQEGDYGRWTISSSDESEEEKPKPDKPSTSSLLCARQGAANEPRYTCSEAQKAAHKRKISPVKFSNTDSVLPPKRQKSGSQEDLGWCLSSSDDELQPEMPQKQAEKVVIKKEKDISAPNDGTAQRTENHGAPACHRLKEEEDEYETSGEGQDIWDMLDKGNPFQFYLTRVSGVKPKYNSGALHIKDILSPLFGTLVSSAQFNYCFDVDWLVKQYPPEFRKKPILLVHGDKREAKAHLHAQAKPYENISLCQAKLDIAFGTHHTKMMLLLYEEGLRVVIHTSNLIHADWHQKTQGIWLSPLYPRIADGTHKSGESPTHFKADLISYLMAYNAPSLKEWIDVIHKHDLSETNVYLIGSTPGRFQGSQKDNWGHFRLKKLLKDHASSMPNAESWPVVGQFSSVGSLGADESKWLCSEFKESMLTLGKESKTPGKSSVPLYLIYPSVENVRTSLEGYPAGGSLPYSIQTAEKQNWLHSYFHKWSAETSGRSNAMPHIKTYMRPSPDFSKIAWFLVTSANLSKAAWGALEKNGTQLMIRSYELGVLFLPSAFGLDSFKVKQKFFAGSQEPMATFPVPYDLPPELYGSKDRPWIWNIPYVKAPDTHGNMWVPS
#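 Recombinant human Tdp1 (E. coli-expressed, 1 nM final) preincubated with compounds 15 min at room temperature, then 5'-biotin/3'-phosphotyrosine-FITC DNA substrate (15 nM final) added for 5 min. AlphaScreen beads (10 ug/ml final) added 10 min; cleavage lowers signal.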
# HepG2 tox – kills HepG2 cells in TGF-b inhibitor counter-screen; HepG2 CAGA-GFP viability, ATP luminescence, 18 h; Potency, µM (highest dose often 46.1 µM), for inactives: at the top dose activity change, negative = cytotoxicity, hits mostly cytotoxic; hit rate 0.76% among 410,000; AID 588856; note: potency is the fitted concentration of half-maximal effect
#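 CellTiter-Glo luminescence gave cytotoxicity after 18 hours at 37 degrees C. The cells were HepG2 CAGA-GFP in 1% FBS DMEM, stimulated with 500 pg/mL TGF-beta after compound addition. %Activity was normalised to no-cell wells (complete cell-killing) and DMSO (no toxicity), and curves were fitted and classified.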
# TDP1 cell CPT – DT40-hTDP1 cell growth loss with CPT; chicken DT40 Tdp1-/-;hTDP1 cells + 20 nM CPT, ATP luminescence, 48 h; Potency, µM (series often up to 46.2 µM), inactives show top-dose activity change, negative = growth inhibition, hits mostly inhibitors; hit rate 12% among 420,000; AID 686979; note: potency is the fitted concentration of half-maximal effect; % is set by controls: 0 for no effect and ±100 for the full control effect; nearly all actives have a fitted effect of over 55% in size
#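 Chicken DT40 Tdp1-/- cells stably complemented with human TDP1 were seeded at 400 cells/well in medium containing 20 nM camptothecin, exposed to pin-transferred compounds, and grown at 37 °C for at least 48 hr. Viability was read as ATP luminescence.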
# TGFb inhibitor – TGF-b pathway inhibition. Potency, µM (series often up to 46.1 µM), inactives show top-dose activity, negative = inhibition, hits mostly inhibitors. hit rate 1.2% among 410,000. HepG2 CAGA-GFP TGF-b/SMAD3 reporter, GFP fluorescence, 18 h; TGF-beta stimulated, 500 pg/mL final. AID 588855; note: potency is the fitted concentration of half-maximal effect; % is set by controls: 0 for no effect and ±100 for the full control effect; nearly all actives have a fitted effect of over 65% in size
#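 HEPG2 CAGA-GFP reporter cells (1000/well, DMEM with 1% FBS) received compounds, then recombinant TGF-beta at 500 pg/mL final for 18 hours at 37 degrees C. Per-cell GFP summed per well was normalised to unstimulated and stimulated DMSO controls before curve fitting.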
# Active calls of the source: *; ? = inconclusive; / = no result shown; ! = not confirmed by another sample; [ ] = another dose, or the depositor's remark. Unless noted, calls come from the whole dose curve; as a rule, active = well fitted curve in the direction sought with a large enough effect; inconclusive = small, poorly fitted or top-dose-only effect, or another doubt; inactive = no such curve, though single readings can be large; an effect the other way counts as inactive or inconclusive.
SMILES,IL1B secr inh,TDP1 cell noCPT,TDP1 block,HepG2 tox,TDP1 cell CPT,TGFb inhibitor
C[C@H]1CN([C@@H](C)CO)C(=O)c2cccc(NC(=O)c3ccc(-c4nccs4)cc3)c2O[C@@H]1CN(C)C(=O)Nc1cccc2ccccc12,0,15µM*,2%,-1%,26µM*,13%
COc1ccc(C2=NCC(=S)Nc3ccc(Cl)cc32)cc1OC,45,?,/,18%,-13%,-18%
O=C1N=C2SCCN2C(=O)C1Cc1ccc(Cl)cc1 (stereo not drawn),/,-18%,2%,/,?,/
COc1ccc(CCNC(=O)CCCCn2c(=O)c3ccccc3n(Cc3ccccc3Cl)c2=O)cc1OC,/,?,2%,-1%,?,1%
COC(=NC1CCCCC1)C(O)c1c[nH]c2ccccc12 (stereo not drawn),37,-12%,6%,2%,-4%,-6%
Cc1cc(C)[n+](C2C3CC4CC(C3)CC2C4)o1 (stereo not drawn),14,21µM*,1%,3%,-29%,6%
Cc1ccc(NP(=O)(Oc2ccccc2F)Oc2ccccc2F)cc1C,-84*,?,1%,-76%,?,?
O=C1N[C@@H](Cc2ccccc2)C(=O)N2[C@H]3Nc4ccccc4[C@@]3([C@]34C[C@H]5C(=O)N[C@@H](Cc6ccccc6)C(=O)N5[C@H]3Nc3ccccc34)C[C@@H]12,0,?,/,-4%,?,?
COc1cccc(C(=O)NCc2nc(-c3cccc(NC(=O)c4ccoc4C)c3)oc2C)c1OC,/,6.5µM*,/,/,?,/
Cc1ccc(-n2c(O)c(/C=N/c3ncc(Br)cc3Br)c(=O)[nH]c2=O)cc1,6,9.2µM*,-3%,3%,?,14%
CC(NCc1ccc(Cl)c(Cl)c1)C(O)c1ccccc1 (stereo not drawn),?,?,1%,-40%,16µM*,?
C[C@@H](N)C(=O)c1ccccc1,/,-20%[92.5 µM],/,/,-27%[92.5 µM],/
COc1ccc(C2=C(C(C)=O)Sc3nnc(-c4ccc(Cl)cc4)n3N2C(C)=O)cc1OC,/,2.3µM*,0%,0%,4.1µM*,2%
c1ccc(C(OCCN2CCNCC2)c2ccccc2)cc1,-13,-25%,1%,-5%,-25%,-3%
CC(=O)OCC1=C(C(=O)O)N2C(=O)C(NC(=O)CCCC(N)C(=O)O)C2SC1 (stereo not drawn),/,-23%,25µM*,/,?,/
CCN1C[C@@]2(COC)C3[C@@H](OC)C4[C@@H]1[C@@]3(C1C[C@@]3(O)[C@H](OC(=O)c5ccccc5)C1[C@]4(OC(C)=O)[C@@H](O)[C@@H]3OC)[C@@H](OC)C[C@H]2O (stereo partly drawn),/,16%,-9%[56.1 µM],/,-4%,/
C[C@H]1CC[C@@H]2[C@@H](C)[C@H]3[C@H](C[C@H]4[C@@H]5CC=C6CC(O[C@@H]7O[C@H](CO)[C@H](O)[C@H](O[C@@H]8O[C@H](CO)[C@@H](O)[C@H](O)[C@H]8O)[C@H]7O[C@H]7O[C@@H](C)[C@H](O)[C@@H](O)[C@H]7O)CC[C@]6(C)[C@H]5CC[C@]34C)N2C1 (stereo partly drawn),/,?,11%,/,?,/
Oc1ccc2c3c1O[C@H]1c4c(c5ccccc5n4Cc4ccccc4)C[C@@]4(O)C(C2)N(CC2CC2)CC[C@]314,/,3.7µM*,17%,/,5.2µM*,/
COc1ccccc1CNc1nc(NCc2ccccc2SC)c2sccc2n1,-99*,6.5µM*,/,-55%,6.5µM*,?
COC(=O)Cn1cc(/C=C2\C(=O)NC(=O)N(c3ccc(OC)cc3)C2=O)c2ccccc21,?,2.3µM*,/,-28%,?,13%
CC(C)C[C@H](NC(=O)[C@H](Cc1ccccc1)NC(=O)CNC(=O)CNC(=O)[C@@H](N)Cc1ccc(O)cc1)C(=O)N[C@@H](CCCN=C(N)N)C(=O)N[C@@H](CCCCN)C(=O)N[C@@H](Cc1ccc(O)cc1)C(=O)N1CCC[C@H]1C(=O)N[C@@H](CCCCN)C(=O)O,/,2%[4.12 µM],10%,/,8%[4.12 µM],/
CC1=C2[C@@H]3OC(=O)[C@@H](C)[C@@H]3CC[C@]2(C)C=CC1=O,/,/,12%[21 µM],/,/,/
COC(=O)CCC(=O)Nc1sc(Cc2ccccc2)c(C)c1C(N)=O,23,23µM*,-5%,-19%,12µM*,-18%
COc1ccc(-c2nnc3n2N(C(C)=O)C(c2ccc(Cl)c(Cl)c2)=C(C(C)=O)S3)cc1,/,4.1µM*,-5%,-1%,3.3µM*,11%
Cc1ccccc1N1C(=O)NC(=O)/C(=C\c2ccc3c(c2)CCCN3Cc2ccccc2)C1=O,-13,?,0%,-37%,-27%,?
SMILES,IL1B secr inh,TDP1 cell noCPT,TDP1 block,HepG2 tox,TDP1 cell CPT,TGFb inhibitor
NC(Cc1ccc(F)cc1)c1csc(Nc2ccccn2)n1 (stereo not drawn),-51*,16µM*,/,25µM*,?,?
N#CC(Cl)(Cl)Cl,/,/,13%,/,/,/
O=[N+]([O-])c1ccc(NC2CCCC2)c2ccncc12,42,?,4%,-7%,?,1%
Brc1ccccc1Cn1c(-c2cncs2)nc2ccccc21,5,16µM*,3%,-24%,?,-3%
CCc1ccccc1NC(=O)C(CC)Oc1ccccc1-c1nnc(-c2ccccc2)o1 (stereo not drawn),/,5.2µM*,5%,-3%,5.8µM*,-1%
C[C@]12CCC3C(CC[C@H]4C[C@H](O)CC[C@]34C)C1CC[C@@H]2C(=O)CO (stereo partly drawn),/,/,5%[56.1 µM],/,/,/
CC1(C)C(=O)CC[C@]2(C)C3C(=O)C=C4[C@H]5C[C@@](C)(C(=O)O)CC[C@]5(C)CC[C@]4(C)[C@]3(C)CC[C@@H]12 (stereo partly drawn),17,-11%,-13%,6%,-21%,?
CC(Sc1ncnc2sccc12)C(=O)Nc1ccc(S(=O)(=O)N2CCOCC2)cc1 (stereo not drawn),15,-33%,/,-6%,?,-4%
Cn1ncc2c(NCc3ccc(F)cc3)ncnc21,/,?,7%,3%,?,0%
ClCC1C(CCl)C2(Cl)C(Cl)=C(Cl)C1(Cl)C2(Cl)Cl (stereo not drawn),/,/,21%,/,/,/
O=[N+]([O-])c1ccc(N2CCCC2)c2ccncc12,15,21µM*,7%,1%,?,1%
O=C1NO[C@H]2[C@@H]1CN[C@@H]2C(=O)O,/,/,7%,/,/,/
CC(O)C1C=CC=CC(=O)OC2CC3OC4C5OC5(C)CCC4(COC(=O)C4OC4(C)C(O)CO1)C2(C)C31CO1 (stereo not drawn),-100*,0.052µM*,/,7%,0.052µM*,0.25µM*
O=C(NCC1=C(c2cccc3ccccc23)C[C@@H]2CC[C@H]1N2Cc1ccco1)c1cccnc1,-5,?,/,-32%,?,6%
COc1cccc(C(=O)C2CCCN(Cc3ccon3)C2)c1 (stereo not drawn),17,-24%,-4%,1%,-6%,9%
COC(=O)C1=C(c2ccc(OC(F)(F)F)cc2)C[C@@H]2CC[C@H]1N2C(=O)NCCc1ccccc1,0,?,1%,-55%,2.9µM*,?
CCCC(c1nnnn1Cc1cccs1)N1CCN(c2nc3ccccc3s2)CC1 (stereo not drawn),-17,?,-5%,-17%,?,-8%
Cc1ccc(NC(=O)CN2C(=O)CN=C(c3ccccc3)c3ccccc32)c(C)c1,/,?,2%,-29%,?,7%
CN1CCC(O)(c2ccccc2)C(C(=O)c2ccccc2)C1 (stereo not drawn),-21,18µM*,0%,-13%,9.2µM*,?
